The list is not random: actives were taken first. Their share in the collection is about 10%.
JMJD2A Tudor – qHTS Assay for Inhibitors of JMJD2A-Tudor Domain; AlphaScreen JMJD2A-Tudor / H3K4me3 peptide binding; Potency, µM (titrated, usually from 114 µM), inactives show at the highest dose activity change, negative = inhibition, usual class: inhibitors; actives 4.4% (n = 390,000); AID 504339, 2011; also: % is scaled to controls: 0 for no effect and ±100 for the full control effect; nearly all actives have a fitted effect of over 50% in size
GLS inhibitor – qHTS for Inhibitors of Glutaminase (GLS); Potency, µM (doses to about 45.5 µM), without a hit: at the highest dose activity change, negative = inhibition, most hits filed as inhibitors; actives 0.21% (n = 410,000); GLS enzymatic activity, qHTS titration; AID 624170, 2012; Glutaminase kidney isoform, mitochondrial (Homo sapiens), O94925; also: % is scaled to controls: 0 for no effect and ±100 for the full control effect
Target sequence (O94925 whole entry, looked up, canonical isoform): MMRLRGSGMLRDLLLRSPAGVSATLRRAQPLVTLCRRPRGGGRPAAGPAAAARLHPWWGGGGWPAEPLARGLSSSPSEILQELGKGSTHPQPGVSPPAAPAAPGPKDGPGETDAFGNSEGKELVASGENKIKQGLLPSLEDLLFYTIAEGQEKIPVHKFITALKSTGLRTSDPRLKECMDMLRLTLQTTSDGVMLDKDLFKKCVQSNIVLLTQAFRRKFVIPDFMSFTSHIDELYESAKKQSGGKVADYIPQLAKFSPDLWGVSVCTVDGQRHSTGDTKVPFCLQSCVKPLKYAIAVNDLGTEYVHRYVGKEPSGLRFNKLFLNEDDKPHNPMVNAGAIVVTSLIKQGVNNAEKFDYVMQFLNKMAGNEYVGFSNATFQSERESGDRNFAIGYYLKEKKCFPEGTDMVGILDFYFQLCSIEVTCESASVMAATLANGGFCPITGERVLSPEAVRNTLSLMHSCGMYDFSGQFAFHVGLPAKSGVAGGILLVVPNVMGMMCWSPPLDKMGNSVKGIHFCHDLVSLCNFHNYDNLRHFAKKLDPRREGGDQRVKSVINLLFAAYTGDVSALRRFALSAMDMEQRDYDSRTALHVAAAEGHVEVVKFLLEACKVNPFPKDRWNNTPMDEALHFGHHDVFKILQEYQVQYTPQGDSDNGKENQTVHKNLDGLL
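Compounds were pin-transferred onto hKGA, after which L-glutamine (1 mM solution) and a detection mix of glutamate oxidase, HRP and Amplex Red were added. Initial and 30 min RT fluorescence reads were collected.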
BAZ2B inh – qHTS Assay for Inhibitors of BAZ2B. actives 4.4% (n = 360,000). Potency, µM (doses to about 114 µM), for inactives: at the highest dose activity change, negative = inhibition, most hits filed as inhibitors. Bromodomain adjacent to zinc finger domain protein 2B (Homo sapiens), Q9UIF8. AID 504333, 2011. AlphaScreen BAZ2B-H3K14Ac peptide displacement; also: % is scaled to controls: 0 for no effect and ±100 for the full control effect; nearly all actives have a fitted effect of over 60% in size
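Complex of BAZ2B and biotin-H3K14Ac (50 nM apiece) forms over 30 min at RT, then faces library compounds up to 110 uM for another 30 min; AlphaScreen beads added, 20 min dark incubation, luminescence read.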
HP1b binding inh – HTS for Inhibitors of HP1-beta Chromodomain Interactions with Methylated Histone Tails. AlphaScreen HP1-beta / biotin-H3K9me3 peptide binding. Potency, µM (top dose mostly 114 µM), for inactives: top-dose activity change, negative = inhibition, usual class: inhibitors. AID 540317, 2011. actives 0.56% (n = 390,000); also: nearly all actives have a fitted effect of over 70% in size
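HP1-beta protein (50 nM final) preincubated 30 min at room temperature with biotinylated H3(1-18)K9me3 peptide (50 nM) in PBS pH 7.4, 0.01% Tween-20, then compound added for 30 min. AlphaScreen streptavidin donor/nickel chelate acceptor beads (10 ug/mL final), 30 min dark, luminescence read.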
G9a inh – qHTS Assay for Inhibitors of Histone Lysine Methyltransferase G9a. Histone-lysine N-methyltransferase EHMT2 (Homo sapiens), Q96KQ7. G9a H3K9 monomethylation, AlphaScreen, 2 h. Potency, µM (doses to about 102 µM), for the others: at the highest dose activity, negative = inhibition, most hits filed as inhibitors. actives 8.8% (n = 350,000); also: % is scaled to controls: 0 for no effect and ±100 for the full control effect; nearly all actives have a fitted effect of over 75% in size
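AlphaScreen detection with an anti-monomethyl H3K9 antibody quantified product after a 2 h room-temperature reaction containing 500 nM biotinylated H3K9 peptide, 20 µM SAM and 20 nM enzyme, which had been preincubated 15 min with compound.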
Starred values were filed as active, the others as inactive; ? = inconclusive; · = no result shown; ! = not confirmed by another sample; [ ] = dose if it differs, or a comment. Calls follow the shape of the dose curve; as a rule, active = well fitted curve in the direction sought with a large enough effect; inconclusive = small, poorly fitted or top-dose-only effect, or another doubt; inactive = no such curve, though single readings can be large; an effect the other way counts as inactive or inconclusive. Potency is read from the fitted curve at half-maximal effect.

SMILES	JMJD2A Tudor	GLS inhibitor	BAZ2B inh	HP1b binding inh	G9a inh
COc1ccccc1-n1c(CNC(=O)c2cccc([N+](=O)[O-])c2C)n[nH]c1=S	20µM*	-5%	-6%	37%	?
COc1ccccc1C(=O)Nc1nc(N)n(-c2ccccc2)n1	4%	1%	?	33%	-10%[59 µM]
CCOC(=O)c1c(NC(C)=O)sc(C(=O)NC2CCCC2)c1C	-13%	11%	5%	-3%	-4%
Cc1cccc(C(=O)Nc2cccc(OC(=O)c3cccc(C)c3)c2)c1	14%	1%	-13%	40%	25%[12.7 µM]
CCn1c(C)nc2cc(C(=O)OC)ccc21	-9%	1%	-8%	41%	1%
COc1cc(C(=O)Nc2ccc(NC(=O)C(C)C)nc2)cc(OC)c1OC	-22%	-1%	79µM*	26%	?
O=c1cc(-c2ccccc2)[nH][nH]1	-14%	40%	8%	2%	3%[59 µM]
CN(CCNC(=O)c1cc2c(=O)n(C)c3ccccc3c2n1C)Cc1ccccc1	-26%	-1%	-35%	28%	50µM*
COc1ccc(CN(C(=O)CNC(=O)c2ccco2)C(C(=O)NCC2CCCO2)c2ccc(OC)c(OC)c2)cc1 (centres undefined)	-34%	1%	3%	28%	45%
O=C1N=C(N2CCCCC2)SC1=C1CCCC1	-11%	0%	-4%	13%	10%[59 µM]
Cc1ccnc(SCC(=O)c2ccc([N+](=O)[O-])cc2)n1	-29%	6%	?	10%	13µM*
Fc1ccc(NC(=S)NN=C2CCCCCC2)cc1	56µM*	2%	?	-24%	35µM*
O=C(COCc1cc(-c2cccs2)on1)N1CCN(c2ccccc2)CC1	-13%	15%	-13%	3%	-7%[59 µM]
Nc1ccccc1Nc1cc(-c2ccccc2)[nH]n1	50µM*	?	40µM*	?	40µM*
COC(=O)c1ccc(Cn2cc(/C=C\[N+](=O)[O-])c3ccccc32)o1	?	0%	?	-7%	·
O=C(CCN1C(=O)/C(=C/c2cccc(Br)c2)SC1=S)NNC(=O)c1cccnc1	-9%	5%	3%	11%	-20%
CC1(C)Cc2cccc(OCC(=O)NCc3cccs3)c2O1	-10%	-17%	9%	26%	6%
O=C(CSc1nc2ccccc2n1CCc1ccccc1)c1ccc(O)c(O)c1	7.9µM*	102%	2.5µM*	25µM*	·
CC(C)(C)NCC(O)c1ccc(O)c(CO)c1 (centres undefined)	·	32%	·	·	3%[59 µM]
CC(=O)c1ccc(-c2cccc(-c3nc4ccccn4c3NC3CCCCC3)c2)cc1	?	25%	40µM*	-14%	-13%[2.33 µM]
Cc1cc(Br)ccc1SCC(=O)OCC(=O)NC1CC1	-22%	-3%	79µM*	30%	79µM*
CC(=O)NC(CC(=O)Nc1ccc(S(=O)(=O)N2CCCC2)cc1)c1ccccc1 (centres undefined)	-13%[57.1 µM]	-11%	·	42%	28µM*
COc1cc(-c2csc(CCn3nc(C)cc3C)n2)cc(OC)c1OC	-25%	2%	-35%	-9%	32µM*
CCN(CC)C(=O)CN(c1cc(Cl)ccc1OC)S(C)(=O)=O	-17%	4%	4%	-1%	-3%[59 µM]
Cc1ccc(-c2csc(NCCn3c(-c4ccncc4)nc4cc(C(F)(F)F)ccc43)n2)cc1	-34%	-2%	·	20%	·
SMILES	JMJD2A Tudor	GLS inhibitor	BAZ2B inh	HP1b binding inh	G9a inh
CCOC(=O)CSc1nc2cccnc2n1-c1ccc(F)cc1	-2%[11.4 µM]	-14%	9%	-9%	26%[59 µM]
c1ccc(-c2nnc3sc(Cc4cccs4)nn23)cc1	-25%	-14%	-23%	1%	?
CCc1nc2c(OCCC3CCCCC3)cccn2c1N(C)C(=O)c1ccncc1	·	4%	·	·	·
Cc1cccc(NC(=S)N(C)C2CCCCC2)c1	-19%	13%	-5%	26%	8%
CCOC(=O)C1CCCN(C(=O)c2ccc(Cl)cc2)C1 (centres undefined)	-4%	-8%	-10%	52%	79µM*
Cc1[nH]c2ccccc2c1C(=O)CSc1nccc(=O)[nH]1	-16%	4%	-7%	14%	13%[59 µM]
CCCCOC(=O)Nc1ccc(N2CCOCC2)cc1	-22%	34%	-8%	8%	7.1µM*
Cc1cccc2cc3c(nc12)SC(=NCC1CCCO1)N(Cc1ccco1)C3 (centres undefined)	56µM*	1%	?	?	6.3µM*
CC(=O)NC1=C(Nc2ccc(N(C)C)cc2)C(=O)c2ccccc2C1=O	?	15%	40µM*	?	32µM*
CCN(CC)CCC=C(c1cccs1)c1cccs1	0.89µM*	3%	·	?	·
CSc1ccccc1C(=O)NCCOc1cccc(C)c1	-3%	3%	-15%	71%	45µM*
COc1ccc(C(C)=O)c(OC(=O)c2ccc(OC)c(OC)c2)c1	-5%	-1%	-3%	29%	14%[12.7 µM]
Cc1ccc(NC(=S)N(Cc2ccccc2)C(C)C)cc1	5%	2%	-14%	32%	28%
COc1ccc(C2Nc3ccccc3C(=O)N2C2CCCC2)cc1COc1ccc(NC(C)=O)cc1 (centres undefined)	50µM*	·	·	·	·
CCC(=O)/C=C1/Sc2ccccc2N1CC	?	23%	-9%	-14%	8.9µM*
COc1ccc(CNC(=O)c2ccc3c(c2)NC(=O)C(C)S3)cc1 (centres undefined)	-25%	-3%	-21%	-15%	10µM*
CCOC(=O)Cn1c(=O)oc2cc(S(=O)(=O)N3CCN(c4ccc(C(C)=O)cc4)CC3)ccc21	-1%	3%	-2%	53%	3%[59 µM]
CC1CCN(C(=O)Nc2ccc3nc(-c4ccco4)c(-c4ccco4)nc3c2)CC1	13µM*	·	·	11µM*	·
O=Nc1c(O)n(Cc2ccc(Cl)cc2Cl)c2ccccc12	?	19%	45µM*	-3%	?
COc1ccccc1CNC(=O)c1ccc(CN2CC(=O)N3CCCCC3C2=O)cc1 (centres undefined)	-15%	-12%	-5%	-21%	-12%[59 µM]
N#C/C(=C(/O)COc1ccccc1)c1nnc2n1CCCCC2	-25%	7%	?	15%	?
C=CCc1cccc2cc(C(=O)Nc3ccc(F)cc3)c(=O)oc12	-20%	8%	-10%	9%	2%[59 µM]
COc1ccc(S(=O)(=O)NCCc2ccco2)cc1OC	-11%	-10%	-5%[57.1 µM]	44%	39%
CC1(C)Cc2c(C#N)c(N)sc(=S)c2CS1	50µM*	6%	-8%	?	25µM*

High-throughput results: PubChem, National Center for Advancing Translational Sciences (NCATS)
